Results filed as inconclusive are left out. Calls of active or inactive are those of the source. Unless noted, calls come from the whole dose curve.
Columns and labels:
[1] = Nuclear factor erythroid 2-related factor 2/antioxidant responsive element (Nrf2/ARE) small molecule agonists: qHTS cell viability counter screen in human keratinocytes (AID 1919968; active = well fitted curve in the direction sought with a large enough effect in the repeat runs; an effect the other way counts as inactive or inconclusive; note: nearly all actives have a fitted effect of over 55% in size)
Procedure, shortened: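 KeratinoSens HaCaT cells, 1,500/well, preincubated 5 h, then exposed to compounds in DMSO for 23 h at 37 C/5% CO2. Viability read as CellTiter-Fluor fluorescence after 1 h, in the same wells as the ARE-luciferase read.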

[2] = Nuclear factor erythroid 2-related factor 2/antioxidant responsive element (Nrf2/ARE) small molecule agonists: luciferase reporter gene qHTS assay in human keratinocytes (AID 1919969); note: nearly all actives have a fitted effect of over 35% in size
[3] = target: Gonadotropin-releasing hormone receptor (Homo sapiens) (UniProt P30968); assay: Human gonadotropin-releasing hormone receptor (GnRHR) small molecule agonists, calcium flux assay in GnRHR-HEK293 cells (AID 1920063); note: nearly all actives have a fitted effect of over 35% in size
Chain of Gonadotropin-releasing hormone receptor (Homo sapiens) (P30968 whole entry, looked up): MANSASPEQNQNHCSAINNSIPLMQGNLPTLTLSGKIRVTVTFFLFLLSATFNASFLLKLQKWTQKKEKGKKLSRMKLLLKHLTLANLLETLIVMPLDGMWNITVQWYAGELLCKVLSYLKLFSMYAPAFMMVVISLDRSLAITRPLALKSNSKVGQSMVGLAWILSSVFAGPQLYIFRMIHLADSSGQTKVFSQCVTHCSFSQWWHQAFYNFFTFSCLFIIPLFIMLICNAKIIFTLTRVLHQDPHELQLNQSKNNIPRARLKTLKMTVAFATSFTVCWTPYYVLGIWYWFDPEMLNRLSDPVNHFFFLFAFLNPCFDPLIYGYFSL
Procedure, shortened: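 HEK293 cells stably expressing human GnRHR were dye-loaded for 1 h at 37 C. Compound was added in agonist mode and fluorescence (Ex/Em 480/540) recorded kinetically for 3 min. Fifteen concentrations, triplicates.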

[4] = target: KiSS-1 receptor (Homo sapiens) (UniProt Q969F8); assay: Human kisspeptin (KISS1R) small molecule agonists, calcium flux assay in KISS1R-HEK293 cells (AID 1920064; active = well fitted curve in the direction sought with a large enough effect in the repeat runs; an effect the other way counts as inactive or inconclusive)
Chain of KiSS-1 receptor (Homo sapiens) (Q969F8 whole entry, looked up): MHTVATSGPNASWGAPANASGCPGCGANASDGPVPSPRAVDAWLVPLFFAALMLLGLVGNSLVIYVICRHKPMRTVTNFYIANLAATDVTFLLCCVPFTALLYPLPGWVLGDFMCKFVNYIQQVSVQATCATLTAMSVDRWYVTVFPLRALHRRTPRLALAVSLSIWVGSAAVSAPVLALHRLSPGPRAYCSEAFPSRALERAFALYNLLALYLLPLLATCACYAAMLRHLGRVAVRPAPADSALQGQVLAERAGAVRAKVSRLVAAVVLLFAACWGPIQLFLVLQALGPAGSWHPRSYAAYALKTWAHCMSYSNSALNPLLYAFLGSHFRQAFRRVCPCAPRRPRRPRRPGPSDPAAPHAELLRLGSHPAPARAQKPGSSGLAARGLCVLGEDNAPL
Procedure, shortened: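 HEK293 cells stably expressing human KISS1R were loaded with calcium dye for 1 h at 37 C, then given compound; fluorescence (Ex/Em 480/540) was read kinetically for 3 min. Fifteen concentrations, triplicate.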

[5] = G protein-coupled receptor (GPCR) small molecule agonists, calcium flux assay: HEK293 wild type cell line counter screen (AID 1920065)
Procedure, shortened: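 Wild-type HEK293 cells plated 18 h, loaded with calcium dye 1 h at 37 C, then compounds added in agonist mode (ATP as positive control). Kinetic fluorescence Ex/Em 480/540 recorded 3 min at 1 sec intervals; 15 concentrations, triplicate.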

[6] = p53 small molecule agonists, cell-based qHTS assay with human liver microsomes (AID 1963577);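 note: p53 response element beta-lactamase reporter cells with liver microsomes plus NADPH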
Procedure, shortened: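 p53RE-bla cells; 5 h settle, 37 C/5% CO2; cpd + HLM 0.5 mg/mL + NADPH 0.5 mg/mL (final); 16 h 37 C; LiveBLAzer 2 h RT dark; fluorescence readout.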

[7] = p53 small molecule agonists, cell-based qHTS assay with rat liver microsomes (AID 1963578)
Procedure, shortened: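 Rat liver microsome activation: microsomes 0.5 mg/mL, NADPH 0.5 mg/mL final; p53RE-bla cells, 16 h 37 C; LiveBLAzer readout, 2 h RT dark.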

[8] = p53 small molecule agonists, cell-based qHTS assay with human liver microsomes: qHTS cell viability counter screen (AID 1963579); note: nearly all actives have a fitted effect of over 45% in size
Procedure, shortened: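 Luminescent CellTiter-Glo read-out, 30 min at room temperature, gauged cytotoxicity in p53RE-bla cells exposed 16 h at 37 C to DMSO-dissolved compounds with metabolic activation by human liver microsomes and NADPH, each 0.5 mg/mL final.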

[9] = p53 small molecule agonists, cell-based qHTS assay with rat liver microsomes: qHTS cell viability counter screen (AID 1963580); note: nearly all actives have a fitted effect of over 45% in size
Procedure, shortened: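 p53RE-bla HCT-116 cells were exposed 16 h at 37 C to compounds with rat liver microsomes (0.5 mg/mL) and NADPH (0.5 mg/mL). Viability was measured in the same wells as ATP content by CellTiter-Glo luminescence.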

[10] = p53 small molecule agonists, cell-based qHTS assay: qHTS cell viability counter screen (AID 1963581); note: nearly all actives have a fitted effect of over 45% in size
Procedure, shortened: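 p53RE-bla HCT-116 cells, compounds added 5 h after plating and incubated 16 h at 37 C. Cytotoxicity measured in the same wells as intracellular ATP by CellTiter-Glo luminescence after 30 min at room temperature.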

[11] = p53 small molecule agonists, cell-based qHTS assay (AID 1963582; active = well fitted activation curve with a large enough effect in the signal ratio in the repeat runs, not every such curve was filed as active; the % refers to the signal ratio)
Procedure, shortened: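 p53RE-bla reporter cells, compounds added in DMSO after 5 h plating, incubated 16 h at 37 C. Beta-lactamase read via 2 h room-temperature LiveBLAzer B/G FRET substrate, fluorescence intensity.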

[12] = target: 5-hydroxytryptamine receptor 2A (Homo sapiens) (UniProt P28223); assay: 5-hydroxytryptamine receptor 2A (HTR2A) small molecule antagonists, cell-based qHTS assay (AID 1963586); note: nearly all actives have a fitted effect of over 45% in size
Chain of 5-hydroxytryptamine receptor 2A (Homo sapiens) (P28223 whole entry, looked up): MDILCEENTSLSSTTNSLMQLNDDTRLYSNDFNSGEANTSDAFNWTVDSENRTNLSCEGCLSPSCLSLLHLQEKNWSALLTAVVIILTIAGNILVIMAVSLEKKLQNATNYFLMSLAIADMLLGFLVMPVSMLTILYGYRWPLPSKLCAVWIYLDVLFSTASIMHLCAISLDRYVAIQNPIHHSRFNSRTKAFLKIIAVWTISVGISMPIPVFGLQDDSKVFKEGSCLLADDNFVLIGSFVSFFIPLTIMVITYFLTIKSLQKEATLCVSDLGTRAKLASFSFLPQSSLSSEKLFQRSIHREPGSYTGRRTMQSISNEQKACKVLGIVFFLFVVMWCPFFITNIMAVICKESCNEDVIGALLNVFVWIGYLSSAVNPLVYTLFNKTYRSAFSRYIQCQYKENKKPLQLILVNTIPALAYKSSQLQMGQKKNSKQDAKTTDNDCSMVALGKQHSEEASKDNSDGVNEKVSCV
Procedure, shortened: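 Antagonist-mode intracellular calcium assay: DOI (4 nM) added after 5 min compound pre-incubation at room temperature to dye-loaded HTR2A-CHO cells. Fluorescence followed for 3 min, sampled every second.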

[13] = target: 5-hydroxytryptamine receptor 2A (Homo sapiens) (UniProt P28223); assay: 5-hydroxytryptamine receptor 2A (HTR2A) small molecule agonists, cell-based qHTS assay (AID 1963587); note: nearly all actives have a fitted effect of over 30% in size
Procedure, shortened: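 CHO cells stably expressing human HTR2A, plated 18 h, loaded with calcium dye 1 h at 37 C. Agonist mode: compounds added and intracellular calcium fluorescence recorded kinetically for 2 min at 1 sec intervals.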

[14] = target: Muscarinic acetylcholine receptor M1 (Homo sapiens) (UniProt P11229); assay: Cholinergic receptor muscarinic 1 (CHRM1) small molecule antagonists, cell-based qHTS assay (AID 1963588); note: nearly all actives have a fitted effect of over 40% in size
Chain of Muscarinic acetylcholine receptor M1 (Homo sapiens) (P11229 whole entry, looked up): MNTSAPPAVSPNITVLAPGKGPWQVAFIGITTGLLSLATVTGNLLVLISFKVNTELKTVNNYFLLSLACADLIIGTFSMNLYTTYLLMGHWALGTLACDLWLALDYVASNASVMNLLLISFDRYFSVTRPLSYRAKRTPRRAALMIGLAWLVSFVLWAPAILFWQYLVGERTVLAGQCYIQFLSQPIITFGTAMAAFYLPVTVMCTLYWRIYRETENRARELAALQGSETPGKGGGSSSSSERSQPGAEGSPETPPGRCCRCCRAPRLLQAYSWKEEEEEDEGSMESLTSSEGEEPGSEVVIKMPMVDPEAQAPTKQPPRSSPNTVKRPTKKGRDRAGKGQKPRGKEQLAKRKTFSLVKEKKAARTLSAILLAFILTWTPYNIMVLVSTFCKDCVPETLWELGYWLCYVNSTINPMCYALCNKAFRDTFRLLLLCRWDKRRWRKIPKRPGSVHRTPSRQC
Procedure, shortened: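 CHRM1-CHO calcium-flux assay, antagonist mode. Cells were seeded 18 h, dye-loaded 1 h at 37 C and given compound for 5 min at RT, then acetylcholine was added at 50nM. FDSS fluorescence was read 3 min; 15 concentrations, three runs.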

[15] = target: Muscarinic acetylcholine receptor M1 (Homo sapiens) (UniProt P11229); assay: Cholinergic receptor muscarinic 1 (CHRM1) small molecule agonists, cell-based qHTS assay (AID 1963589); note: nearly all actives have a fitted effect of over 35% in size
Procedure, shortened: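 CHO cells stably expressing human CHRM1 were loaded with calcium dye for 1 h at 37 C, then compound was added in agonist mode. Intracellular calcium fluorescence was followed kinetically at 1 s intervals. Fifteen concentrations were tested in three independent runs.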

[16] = cAMP Responsive Elements (CRE) small molecule agonists, cell-based qHTS assay (AID 1963590)
Procedure, shortened: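 CRE-bla HEK 293T cells, 2,000/well in DMEM with 10% dialyzed FBS and 25 mM HEPES, pre-incubated 18 h at 37 C, then exposed to compound 3 h at 37 C. Beta-lactamase reporter read with LiveBLAzer B/G FRET substrate after 2 h at room temperature.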

[17] = cAMP Responsive Elements (CRE) small molecule antagonists, cell-based qHTS assay (AID 1963591; active = well fitted inhibition curve with a large enough effect in the signal ratio in the repeat runs, not every such curve was filed as active; the % refers to the signal ratio)
Procedure, shortened: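 CRE-bla HEK293T cells plated 18 h, then given compound plus NKH477 at 0.25 uM final for 3 h at 37C. Beta-lactamase reporter read with LiveBLAzer B/G FRET substrate after 2 h at room temperature.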

[18] = target: Beta-2 adrenergic receptor (Homo sapiens) (UniProt P07550); assay: Adrenergic beta2 receptor (ADRB2) small molecule antagonists, cell-based qHTS assay (AID 1963592); note: series mostly up to about 92 µM; nearly all actives have a fitted effect of over 50% in size
Chain of Beta-2 adrenergic receptor (Homo sapiens) (P07550 whole entry, looked up): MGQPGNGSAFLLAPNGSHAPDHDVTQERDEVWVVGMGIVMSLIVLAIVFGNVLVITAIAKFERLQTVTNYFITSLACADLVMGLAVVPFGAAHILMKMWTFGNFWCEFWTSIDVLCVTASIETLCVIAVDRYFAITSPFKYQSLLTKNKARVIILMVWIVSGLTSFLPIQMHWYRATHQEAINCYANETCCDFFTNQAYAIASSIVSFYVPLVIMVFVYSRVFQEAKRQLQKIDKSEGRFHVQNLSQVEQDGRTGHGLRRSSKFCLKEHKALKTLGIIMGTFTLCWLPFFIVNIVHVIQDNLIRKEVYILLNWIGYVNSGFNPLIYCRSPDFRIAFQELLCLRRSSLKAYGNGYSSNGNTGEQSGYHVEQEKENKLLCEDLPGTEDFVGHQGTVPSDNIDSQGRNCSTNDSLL
Procedure, shortened: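 Cells (CHO, stable ADRB2 overexpression) incubated 18-20hr at 37C; compounds added from DMSO; agonist mix (1nM isoproterenol, 100uM IBMX, 25uM Ro-20-1724) added; 0.5hr RT; d2-cAMP and anti-cAMP-cryptate added; 1hr RT; 665/615 nm read.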

[19] = target: Beta-2 adrenergic receptor (Homo sapiens) (UniProt P07550); assay: Adrenergic beta2 receptor (ADRB2) small molecule agonists, cell-based qHTS assay (AID 1963593);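 note: CHO cells stably overexpressing human ADRB2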
Procedure, shortened: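 CHO cells stably over-expressing ADRB2 were plated overnight at 37C, then dosed with compounds plus a stimulation mix containing 100uM IBMX and 25uM Ro-20-1724 for 0.5hr at room temperature. cAMP was measured by HTRF competition, 1hr.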

[20] = target: D(2) dopamine receptor (Homo sapiens) (UniProt P14416); assay: Dopamine D2 receptor (DRD2) small molecule agonists, cell-based qHTS assay (AID 1963594); note: nearly all actives have a fitted effect of over 35% in size
Chain of D(2) dopamine receptor (Homo sapiens) (P14416 whole entry, looked up): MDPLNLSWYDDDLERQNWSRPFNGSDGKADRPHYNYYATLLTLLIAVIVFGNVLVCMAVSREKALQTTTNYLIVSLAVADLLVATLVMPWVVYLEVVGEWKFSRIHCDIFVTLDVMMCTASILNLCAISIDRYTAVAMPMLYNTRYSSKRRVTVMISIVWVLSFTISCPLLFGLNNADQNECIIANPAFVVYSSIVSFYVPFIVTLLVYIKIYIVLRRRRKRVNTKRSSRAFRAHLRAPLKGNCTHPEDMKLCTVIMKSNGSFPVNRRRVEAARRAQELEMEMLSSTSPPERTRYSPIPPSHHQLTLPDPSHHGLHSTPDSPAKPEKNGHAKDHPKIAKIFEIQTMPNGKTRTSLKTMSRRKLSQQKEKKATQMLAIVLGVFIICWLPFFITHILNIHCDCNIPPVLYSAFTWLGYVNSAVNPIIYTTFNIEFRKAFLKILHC
Procedure, shortened: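 HEK293 cells stably expressing human DRD2, pre-treated with PDE inhibitor Ro20-1724 (0.1 mM final) and compound 10 min at room temperature, then stimulated with NKH477 (200nM […]) for 30 min. cAMP read by HTRF (665/620 nm).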

Measured: Potency

CCN(CC)c1ccc(C=O)c(O)c1
inactive: all assays above

Nc1cc([N+](=O)[O-])ccc1Cl
inactive: all assays above

CC1=CC[C@H](CC=O)C1(C)C
inactive: all assays above

COc1cccc(OC)c1C(=O)N[C@@H]1C(=O)N2[C@@H]1SC(C)(C)[C@@H]2C(=O)O
inactive: all assays above

Cc1ccccc1S(=O)(=O)O
inactive: all assays above

O=Cc1ccc(C(=O)O)cc1
inactive: all assays above

CC(=O)N(CC(O)CO)c1c(I)c(C(=O)NCC(O)CO)c(I)c(C(=O)NCC(O)CO)c1I (stereo not given)
inactive: all assays above
